ELG1 repair inh: ELG1-dependent DNA repair inhibition. HEK293T ELG1-luciferase reporter, luminescence, 16 h; DNA damage induced by 5-fluorouridine. Potency, µM (highest dose often 46.1 µM), without a hit: at the top dose activity change, negative = inhibition, actives largely listed as inhibitors. hit rate 2.3% among 330,000. AID 504467; note: potency is the fitted concentration of half-maximal effect; nearly all actives have a fitted effect of over 55% in size
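Cells (2,000 per well) received 5-fluorouridine plus test compound or DMSO and were incubated 16 hr at 37 °C, 5% CO2. Luciferase activity was read by luminescence 30 min after ONE-Glo addition; signal suppression marked inhibition of damage-induced ELG1 function.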
TDP1 cell CPT: growth inhibition of DT40 Tdp1-/-;hTDP1 cells with camptothecin (screen for TDP1 inhibitors) | AID 686979 | Potency, µM (top dose mostly 46.2 µM), inactives show at the top dose activity change, negative = growth inhibition, hits mostly inhibitors | chicken DT40 Tdp1-/-;hTDP1 cells + 20 nM CPT, ATP luminescence, 48 h | hit rate 12% among 420,000; note: potency is the fitted concentration of half-maximal effect; nearly all actives have a fitted effect of over 55% in size
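Chicken DT40 Tdp1-/- cells stably complemented with human TDP1 were seeded at 400 cells/well in medium containing 20 nM camptothecin, exposed to pin-transferred compounds, and grown at 37 °C for at least 48 hr. Viability was read as ATP luminescence.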
TDP1 cell noCPT: qHTS for Inhibitors of human tyrosyl-DNA phosphodiesterase 1 (TDP1): qHTS in cells in absence of CPT. AID 686978, 2013. Potency, µM (highest dose often 46.2 µM), for the others: top-dose activity change, negative = growth inhibition, actives largely listed as inhibitors. DT40 Tdp1-/- hTDP1 cells, no CPT, ATP luminescence, 48 h. hit rate 15% among 420,000; note: potency is the fitted concentration of half-maximal effect; nearly all actives have a fitted effect of over 55% in size
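A cellular qHTS used chicken DT40 cells lacking endogenous Tdp1 but carrying stably transfected human TDP1. Compounds were applied without camptothecin, and cell growth kinetics were judged by ATP-dependent luminescence after ≥48 hr.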
IL-1B inflam inh: blocks inflammasome-driven IL-1 beta release; THP-1 LPS/ATP IL-1B secretion, AlphaLISA, 16 h; active compounds read low; activity change, % at 57.5 µM; hit rate 4.7% among 360,000; in the data active = activity change below about -50%; inconclusive = mostly about -30% to -49%
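THP-1 cells pretreated 1 hr with compounds (up to 57.5 uM final), then stimulated with LPS (250 ng/mL final) plus ATP (1.25 mM final); secreted IL-1B measured by AlphaLISA after 16 hr, decreased signal indicating inhibition.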
TDP1 inh: blocks human tyrosyl-DNA phosphodiesterase 1; AID 485290; recombinant TDP1, AlphaScreen DNA substrate cleavage; hit rate 0.28% among 350,000; Potency, µM (doses to about 130 µM), for inactives: at the top dose activity change, negative = inhibition, most hits filed as inhibitors; note: potency is the fitted concentration of half-maximal effect; nearly all actives have a fitted effect of over 40% in size
Target sequence (Q9NUW8 whole entry, looked up): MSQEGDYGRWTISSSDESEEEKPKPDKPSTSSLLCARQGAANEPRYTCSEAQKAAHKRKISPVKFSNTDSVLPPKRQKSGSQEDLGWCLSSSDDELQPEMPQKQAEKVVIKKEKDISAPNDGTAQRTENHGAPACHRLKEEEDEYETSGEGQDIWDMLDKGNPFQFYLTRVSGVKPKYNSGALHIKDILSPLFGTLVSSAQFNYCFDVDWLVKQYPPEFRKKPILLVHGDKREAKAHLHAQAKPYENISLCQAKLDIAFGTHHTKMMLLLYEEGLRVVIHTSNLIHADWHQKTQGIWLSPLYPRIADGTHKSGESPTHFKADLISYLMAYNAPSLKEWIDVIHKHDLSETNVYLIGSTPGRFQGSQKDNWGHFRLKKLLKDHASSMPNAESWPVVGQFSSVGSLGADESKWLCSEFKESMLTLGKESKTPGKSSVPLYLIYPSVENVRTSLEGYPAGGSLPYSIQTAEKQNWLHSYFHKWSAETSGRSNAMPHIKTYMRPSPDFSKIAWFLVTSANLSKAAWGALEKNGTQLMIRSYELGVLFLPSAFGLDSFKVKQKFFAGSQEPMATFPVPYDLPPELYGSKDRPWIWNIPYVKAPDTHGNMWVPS
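Recombinant E. coli-expressed Tdp1 (1 nM) preincubated with compound 15 min at RT, then 5'-biotin/3'-phosphotyrosine-FITC DNA substrate (15 nM) added for 5 min. AlphaScreen beads (10 ug/ml) added, 10 min RT; tyrosine-FITC cleavage read as signal loss.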
Giardia kill: Giardia lamblia killing | Giardia lamblia trophozoite viability | activity change, % at 7.66 µM, hits read low | hit rate 0.15% among 340,000 | AID 540267; in the data active = activity change below about -80%; inconclusive = between about -30% and that limit;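 note: parasites exposed to compound for two days anaerobically before the ATP read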
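ATP-content bioluminescence gauges trophozoite survival. Cells (100/well) receive compound and incubate anaerobically for 48 hrs at 37 deg C; detection reagent follows for 15-30 min at room temperature.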
An asterisk follows results filed as active; i = inactive; ? = inconclusive; · = no result shown; [ ] = dose if it differs, or a comment. An excerpt weighted towards active compounds, which were near 19% of everything screened. Unless noted, calls come from the whole dose curve; as a rule, active = well fitted curve in the direction sought with a large enough effect; inconclusive = small, poorly fitted or top-dose-only effect, or another doubt; inactive = no such curve, though single readings can be large; an effect the other way counts as inactive or inconclusive. % is set by controls: 0 for no effect and ±100 for the full control effect.

SMILES	ELG1 repair inh	TDP1 cell CPT	TDP1 cell noCPT	IL-1B inflam inh	TDP1 inh	Giardia kill
CCn1c2ccccc2c2nc3cc(OC)c(OC)cc3nc21	?	13µM*	13µM*	-52*	·	7
CCn1nnnc1SCC(=O)N1c2ccccc2NC(=O)CC1C (stereo unspecified)	?	-3%	0%	-6	-3%	-1
CC12CCC(O)CC1=CCC1C2CCC2(C)C1CCC21CCC(=O)O1 (stereo unspecified)	2%	?	?	-1	5%	-20
Cn1c(=O)c2c(ncn2CCOc2cccc(Br)c2)n(C)c1=O	8.2µM*	8.2µM*	9.2µM*	32	·	6
CN(C)S(=O)(=O)c1cccc(NC(=S)Nc2cc(Cl)cc(Cl)c2)c1	?	26µM*	23µM*	-70*	0%	-11
Cc1ccc(-n2cc(-c3ccccc3)c3c(NN4CCOCC4)ncnc32)cc1	?	21µM*	23µM*	-15	-4%	-22
CC(=O)Nc1cc(-c2cccc(F)c2)cn2c(-c3ccc(F)c(Cl)c3)cnc12	·	?	?	-2	·	·
Cc1ccc(S(=O)(=O)CCSc2cccc(C(=O)O)c2)cc1	21%	15%	12%	-20	·	9
Cc1cc(Cl)ccc1NS(=O)(=O)c1c(C(=O)N2CCCCCC2)c(C)n(C)c1C	·	?	21µM*	·	5%	·
CCC(C)S(=O)(=O)c1oc(-c2ccc(F)cc2)nc1S(=O)(=O)c1ccc(F)cc1 (stereo unspecified)	·	0.58µM*	1µM*	·	5%	·
O=c1c2ccccc2nnn1CSc1nnc(COc2ccc(Cl)cc2)n1Cc1ccco1	?	23µM*	21µM*	-30	6%	-17
Cc1ccc(-n2cc(CNC(C)c3cnn(C)c3)c(-c3ccc(F)cc3)n2)cc1 (stereo unspecified)	4%	18µM*	21µM*	-1	0%	0
Clc1ccc2nc(CN3CCCc4ccccc43)cn2c1	21%	13µM*	18µM*	-78*	9%	6
Cc1nn(CC(=O)Nc2ccccc2F)c(=O)c2c(C)n(-c3ccc(Cl)cc3)nc12	·	23µM*	?	·	3%	·
O=C(O)CCCC(=O)N1CCN(c2nc(-c3ccccc3Cl)c3cc(Br)ccc3n2)CC1	-1%	-26%	?	12	·	-3
CCc1ccc(NC(=O)CCc2nnc3n(C)c(=O)c4sccc4n23)cc1	·	-11%	?	·	1%	·
O=C(OCc1ccccc1)c1cnc(Cl)c(Cl)c1	1%	-1%	0%	-4	·	-4
O=C(CSc1nnc(-c2ccc(Cl)cc2)o1)Nc1ccc(F)cc1	·	-11%	4%	·	3%	·
CCN(CC)S(=O)(=O)c1cc(NC(=O)CSCc2c(C)noc2C)ccc1C	?	?	?	-2	1%	-16
CC1=C(/C=C/C(C)=C/C=C/C(C)=C\CO)C(C)(C)CCC1	·	18µM*	?	·	9%	·
CC(C)n1c(O)c(N=NC(=O)Cn2ccc(C(F)(F)F)n2)c2ccccc21	-16%	?	8.2µM*	0	-1%	18
CN(C)c1ccc(-c2cccc3nccn23)cc1	·	?	15µM*	31	·	·
CCN(Cc1ccccc1)S(=O)(=O)c1ccc(F)c(C(=O)Nc2cc(C(F)(F)F)ccc2Cl)c1	·	16µM*	23µM*	·	-5%	·
CC(=O)Nc1ccc(NC(=O)CCCn2nc(C)c3sc4ccccc4c3c2=O)cc1	·	-19%	?	·	6%	·
CCOC(=O)c1c(C)oc2nc(C)nc(NCc3ccccc3OC)c12	·	12µM*	15µM*	·	6%	·
SMILES	ELG1 repair inh	TDP1 cell CPT	TDP1 cell noCPT	IL-1B inflam inh	TDP1 inh	Giardia kill
Cc1ccccc1NCC(=O)N/N=C/C(Br)=C/c1ccccc1	1%	5.2µM*	13µM*	?	-7%	3
CC1=C(C(=O)N2CCCCCC2)CC(CC(=O)NCCCN(C)C)C(=O)N1Cc1ccc(C(C)(C)C)cc1 (stereo unspecified)	·	8.3µM*	?	·	·	·
CCOc1cc(CNc2ccc(OC)cc2)cc(Br)c1OCC(=O)NC(C)(C)C	2%	?	?	?	8%	8
Cc1ccc(N(Cc2cc3ccccc3[nH]c2=O)C(=O)c2cccs2)cc1C	23µM*	?	18µM*	-28	2%	-1
S=c1nc(NCCc2ccccc2Cl)c2ccccc2[nH]1	?	-28%	26µM*	-6	·	6
COC(=O)[C@]12CCCCC=C1N(Cc1ccccc1)C(=O)[C@H](CC(=O)NCC13CC4CC(CC(C4)C1)C3)C2	·	18µM*	?	-24	·	·
CCCCn1c(SCC(=O)N2c3ccccc3Sc3ccccc32)nc2c1c(=O)n(C)c(=O)n2C	?	?	26µM*	?	-2%	-1
COc1ccc(Nc2c(-c3ccc(N4CCOCC4)cc3)nc3ncccn23)cc1OC	·	-14%	-25%	·	12%	·
COc1ccc(N2CCN(C(=O)c3nc4nc(C)cc(C)n4n3)CC2)cc1	-1%	-12%	-9%	11	3%	5
CCNC(=S)Nc1ccc2c(c1)c(=O)n(C)n2Cc1cccc(C(F)(F)F)c1	·	?	23µM*	13	·	·
CC(C)(C)[C@@H]1COC(=O)[C@@H](Cc2ccc(F)cc2)CC/C=C\C[C@@H](CC(=O)N(CCO)Cc2ccccc2)C(=O)N1	?	23µM*	?	-18	1%	-22
CC1CCCN(C(=O)Cc2cn(Cc3cccc(Cl)c3)c3ccccc23)C1 (stereo unspecified)	4%	?	15µM*	-76*	3%	-17
C(=N\Nc1nc(N2CCCCC2)nc(N2CCCCC2)n1)/c1c[nH]c2ccccc12	?	?	16µM*	-60*	5%	-9
CCC(C(=O)Nc1cc(-c2nc3cccnc3s2)ccc1C)c1ccccc1 (stereo unspecified)	·	?	21µM*	·	4%	·
CCC(=O)N1CCc2cc(Br)cc(S(=O)(=O)N3CCCC(C(=O)NCc4ccc(C)cc4)C3)c21 (stereo unspecified)	·	16µM*	16µM*	·	5%	·
Cc1cc(C)cc(-n2ncc3c2CCCC3NC(=O)CCN2CCCC2=O)c1 (stereo unspecified)	1%	1%	-3%	i	2%	7
CN(C(=O)c1ccc(NC(=O)Cc2ccc([N+](=O)[O-])cc2)cc1)C1CC1	-11%	?	?	3	2%	-3
N[C@@H](Cc1ccccc1)c1nnc(SC/C=C/c2ccccc2)o1	-17%	-2%	?	-12	5%	10
N#Cc1c(Nc2ccc(Cl)cc2)s[nH]c1=O	0%	15µM*	12µM*	-73*	·	-8
COc1ccc2c(c1)C(=O)[C@@H](OC(=O)Nc1ccc(C)c(Br)c1)[C@H](c1ccc(OC)c(Br)c1)O2	·	·	·	·	10%	·
